Several values for one entry are separate records, joined by “and”; a condition that tells them apart may be missing. Equal values may be shown once. Records with an inconclusive call do not appear. Some compounds were tested as several samples or in several runs, with calls that do not always agree. Activity calls are given as the source filed them. Unless noted, the call rests on the fitted dose curve; in most records, active means well fitted curve in the direction sought with a large enough effect in the repeat runs; inconclusive means weak or mixed curves; inactive means no such curve, though single readings can be large; an effect the other way counts as inactive or inconclusive.

The values that follow come from PubChem BioAssay (Tox21).

Assay [1] can be described thus: qHTS assay to identify small molecule agonists of the RXR signaling pathway - cell viability counter screen (AID 1159529). Further: nearly all actives have a fitted effect of over 50% in size. Further: potency means the concentration at half of the fitted maximal effect. In outline: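 RXR-alpha-UAS-bla HEK 293T cells in medium with 2% charcoal-stripped FBS were preincubated 5 hr, then exposed to compounds for 16 hr at 37 C. Viability was read as CellTiter-Glo luminescence after 30 min at room temperature.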
The nature of assay [2]: qHTS assay to identify small molecule antagonists of the retinoid acid receptor (RAR) signaling pathway - cell viability counter screen (AID 1159551). Further: nearly all actives have a fitted effect of over 35% in size. Further: potency means the concentration at half of the fitted maximal effect. In outline: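 Cytotoxicity counter screen in C3RL4 cells: 6 h compound exposure with 1 uM retinol (final), viability from cellular ATP by luminescence.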
(qHTS replaces the single test concentration by a dilution series.)

Assay [3] in a line: qHTS assay to identify small molecule antagonists of the estrogen related receptor (ERR) signaling pathway from Tox21 library - cell viability counter screen (AID 1224834). Further: nearly all actives have a fitted effect of over 30% in size. Further: potency means the concentration at half of the fitted maximal effect. In outline: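 Cytotoxicity of test substances is gauged in the same ERR cells used for the antagonist screen, after 17.5 h of compound treatment at 37 C, by CellTiter-Fluor fluorescence measured after 30 min.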

In assay [4] the target is Luciferin 4-monooxygenase (Photinus pyralis) (UniProt P08659). The experiment in a line: qHTS assay to identify small molecule inhibitors of firefly luciferase (AID 1224835). Further: nearly all actives have a fitted effect of over 25% in size. Further: potency means the concentration at half of the fitted maximal effect. The procedure, abridged: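 Quantitative HTS format; KM concentrations of both substrates. Purified P. pyralis FLuc activity quantified from luminescence images.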
Chain of Luciferin 4-monooxygenase (Photinus pyralis) (P08659 whole entry, looked up): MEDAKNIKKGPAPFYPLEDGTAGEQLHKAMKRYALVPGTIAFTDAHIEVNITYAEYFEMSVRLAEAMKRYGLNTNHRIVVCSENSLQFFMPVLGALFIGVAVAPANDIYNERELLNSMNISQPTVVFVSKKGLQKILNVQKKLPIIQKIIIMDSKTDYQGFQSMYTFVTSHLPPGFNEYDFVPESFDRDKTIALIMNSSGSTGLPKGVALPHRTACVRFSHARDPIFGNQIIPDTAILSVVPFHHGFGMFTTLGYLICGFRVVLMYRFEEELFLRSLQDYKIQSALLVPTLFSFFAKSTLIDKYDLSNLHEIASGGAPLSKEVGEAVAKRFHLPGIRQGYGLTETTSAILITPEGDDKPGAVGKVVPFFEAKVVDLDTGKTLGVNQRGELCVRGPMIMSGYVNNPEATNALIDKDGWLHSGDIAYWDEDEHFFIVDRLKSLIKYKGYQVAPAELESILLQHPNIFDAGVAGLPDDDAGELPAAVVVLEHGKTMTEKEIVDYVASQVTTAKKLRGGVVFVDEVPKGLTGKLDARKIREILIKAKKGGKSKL
The nature of assay [5]: qHTS assay to identify small molecule agonists of the constitutive androstane receptor (CAR) signaling pathway - cell viability counter screen (AID 1224836). Further: series mostly up to about 92 µM; nearly all actives have a fitted effect of over 45% in size. The procedure, abridged:
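HepG2 cells stably carrying hCAR and a CYP2B6-2.2kb reporter were plated 4 h, then given compounds at 15 concentrations plus PK11195 (final 0.75 uM). After 23 h at 37 C, viability was read by CellTiter-Fluor fluorescence.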

The nature of assay [6]: qHTS assay to identify small molecule antagonists of the estrogen related receptor signaling pathway with the pleiotropic PPARgamma coactivator (PGC) from Tox21 10K library - cell viability counter screen (AID 1224840; active means well fitted cell-killing curve with a large enough effect in the repeat runs, not every such curve was filed as active; further: nearly all actives have a fitted effect of over 40% in size; further: potency means the concentration at half of the fitted maximal effect). The procedure, abridged:
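Step one, plate 2,000 PGC/ERR cells per well; step two, incubate 6 h at 37 C/5% CO2; step three, pin-transfer compounds; step four, incubate 17.5 h; step five, add CellTiter-Fluor and read fluorescence after 30 min.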

Assay [7] has as its target Thyrotropin receptor (Homo sapiens) (UniProt P16473). Kind of assay: qHTS assay to identify small molecule agonists of the thyroid stimulating hormone receptor (TSHR) signaling pathway (AID 1224843; calls by dose curve; further: nearly all actives have a fitted effect of over 45% in size; further: potency means the concentration at half of the fitted maximal effect). In outline: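 Cell line HEK293 with TSHR; density 800/well. Exposure 30 min RT. Readout HTRF cAMP (cAMP-d2/anti-cAMP-cryptate), 1 h RT before reading.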
Assay [8] in a line: qHTS assay to identify small molecule antagonists of the constitutive androstane receptor (CAR) signaling pathway - cell viability counter screen (AID 1224837). Further: series mostly up to about 92 µM; nearly all actives have a fitted effect of over 45% in size. In outline: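 Multiplexed cytotoxicity read-out for the CAR antagonist screen: double-stable HepG2-CYP2B6-hCAR cells co-treated with 50 nM CITCO (final) and compound over 15 concentrations, incubated 23 hr, then assessed by CellTiter-Fluor fluorescence.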

For assay [9], the target named is Nuclear receptor subfamily 1 group I member 3 (Homo sapiens) (UniProt Q14994). Kind of assay: qHTS assay to identify small molecule agonists of the constitutive androstane receptor (CAR) signaling pathway (AID 1224839). Further: nearly all actives have a fitted effect of over 15% in size. Further: potency means the concentration at half of the fitted maximal effect. The procedure, abridged: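 HepG2 cells stably expressing hCAR and a CYP2B6-2.2kb luciferase reporter were treated with compounds at 15 concentrations plus 0.75 uM PK11195 (final) for 24 h at 37 C; luminescence was read after ONE-Glo addition.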
Chain of Nuclear receptor subfamily 1 group I member 3 (Homo sapiens) (Q14994 whole entry, looked up): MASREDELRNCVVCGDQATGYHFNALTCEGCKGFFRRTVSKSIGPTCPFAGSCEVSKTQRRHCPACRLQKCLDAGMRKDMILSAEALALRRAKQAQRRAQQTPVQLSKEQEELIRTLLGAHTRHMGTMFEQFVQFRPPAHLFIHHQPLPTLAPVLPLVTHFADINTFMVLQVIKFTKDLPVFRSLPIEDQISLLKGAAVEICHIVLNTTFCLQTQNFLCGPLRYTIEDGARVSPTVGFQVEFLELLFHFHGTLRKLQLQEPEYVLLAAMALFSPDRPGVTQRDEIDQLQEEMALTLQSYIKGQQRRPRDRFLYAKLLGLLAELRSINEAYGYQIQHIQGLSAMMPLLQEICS

The nature of assay [10]: qHTS assay to identify small molecule antagonists of the retinoic acid receptor (RAR) signaling pathway (AID 1159552; further: nearly all actives have a fitted effect of over 50% in size). The procedure, abridged:
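RARE-luc C3RL4 cells; cpds + 1 uM (final) retinol, 6 hr, 37 C/5% CO2; luciferase reagent, 30 min RT, luminescence readout. Inhibitors of retinol-driven signal scored.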

Assay [11] can be described thus: qHTS assay to identify small molecule agonists of the retinoic acid receptor (RAR) signaling pathway (AID 1159553). In outline: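 Agonist activity was scored in C3RL4 cells bearing a retinoic acid response element luciferase construct. Cells were treated with compounds for 6 hr at 37 C, and luciferase signal was measured as luminescence.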
Assay [12] is described as follows: qHTS assay to identify small molecule antagonists of the estrogen related receptor signaling pathway with the pleiotropic PPARgamma coactivator (PGC) from Tox21 10K library (AID 1224841; call rule not given here; further: series mostly up to about 92 µM; actives are mostly falling curves and most rising ones were filed inactive; nearly all actives have a fitted effect of over 50% in size). The procedure, abridged: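 Antagonism in this quantitative HTS is taken from loss of luciferase signal in PGC/ERR cells. Cells (2,000/well) are treated with compounds in DMSO after a 6 h settling period and read by One-Glo luminescence after 18 h.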

Assay [13] can be described thus: qHTS assay to identify small molecule agonists of the estrogen related receptor signaling pathway with the pleiotropic PPARgamma coactivator (PGC) from Tox21 10K library (AID 1224842). Further: nearly all actives have a fitted effect of over 15% in size. In outline:
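PGC/ERR reporter cells (NTP line) were seeded 2,000 per well, rested 6 h at 37 C/5% CO2, then pin-dosed with compounds in DMSO for 18 h at 37 C; luciferase read by One-Glo luminescence after 30 min at room temperature.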

Assay [14] has as its target Nuclear receptor subfamily 1 group I member 3 (Homo sapiens) (UniProt Q14994). The experiment in a line: qHTS assay to identify small molecule antagonists of the constitutive androstane receptor (CAR) signaling pathway (AID 1224838). Further: nearly all actives have a fitted effect of over 40% in size. Further: potency means the concentration at half of the fitted maximal effect. The procedure, abridged:
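Compounds were titrated across 15 concentrations onto HepG2 cells double-stably expressing hCAR and a CYP2B6-2.2kb reporter, together with 50 nM CITCO (final). After 24 h at 37 C, luciferase activity was measured by luminescence.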

Chain of Thyrotropin receptor (Homo sapiens) (P16473 whole entry, looked up): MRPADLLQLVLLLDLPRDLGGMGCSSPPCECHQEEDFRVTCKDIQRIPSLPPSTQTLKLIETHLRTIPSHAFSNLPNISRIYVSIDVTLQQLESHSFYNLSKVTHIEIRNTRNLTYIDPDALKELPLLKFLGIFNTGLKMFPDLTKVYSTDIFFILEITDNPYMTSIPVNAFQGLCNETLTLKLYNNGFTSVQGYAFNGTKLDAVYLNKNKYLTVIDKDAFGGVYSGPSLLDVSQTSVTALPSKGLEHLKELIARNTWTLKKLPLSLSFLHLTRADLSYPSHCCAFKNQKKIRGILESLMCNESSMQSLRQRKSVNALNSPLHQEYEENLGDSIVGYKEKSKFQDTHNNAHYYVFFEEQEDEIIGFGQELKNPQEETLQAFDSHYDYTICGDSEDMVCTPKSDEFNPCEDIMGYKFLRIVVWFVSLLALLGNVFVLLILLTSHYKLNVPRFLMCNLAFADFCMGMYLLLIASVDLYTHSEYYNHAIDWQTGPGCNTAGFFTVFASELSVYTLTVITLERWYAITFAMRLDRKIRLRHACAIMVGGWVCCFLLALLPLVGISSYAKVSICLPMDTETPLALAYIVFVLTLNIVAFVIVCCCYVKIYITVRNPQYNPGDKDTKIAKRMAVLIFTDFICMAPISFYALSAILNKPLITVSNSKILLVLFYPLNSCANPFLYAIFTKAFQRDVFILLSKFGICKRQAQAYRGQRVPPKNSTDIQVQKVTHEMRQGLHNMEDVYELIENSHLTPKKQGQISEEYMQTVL

As for `CCCC1CCCCN1` (stereo unspecified), the Potency result in assay [1], in assay [2], in assay [3], in assay [4], in assay [5] and in assay [6] was “inactive” each time. Besides, in assay [7], the Potency entry was “inactive”.
Turning to `CC(C)[C@@H](C(=O)O[C@@H](C#N)c1cccc(Oc2ccccc2)c1)c1ccc(Cl)cc1`, the Potency entry in assay [1], in assay [2], in assay [3], in assay [4], in assay [8] and in [6] was “inactive” each time. In addition, the Potency in [9] is 19.6 µM (active) and inactive.
In the case of `CC(O)CN1CCN(CC(=O)[O-])CCN(CC(=O)[O-])CCN(CC(=O)[O-])CC1.[Gd+3]` (stereo unspecified), the Potency result in [1], in assay [2], in [3], in assay [4], in assay [5] and in assay [8] was “inactive” in each case. The Potency entry in assay [6] and in [7] was “inactive” each time.
On to `CC(C)(C)CC(C)(C)c1ccc(O)cc1`, for which the Potency was 17.4 µM (active) and 23.9 µM (active) in [1]; 43.3 µM (active) in assay [2]; 6.86 µM (active) and 13.3 µM (active) in assay [7]. The Potency result in assay [4], in [5] and in [8] was “inactive” each time.
With `C=CCc1ccccc1O`, the Potency entry in assay [1], in assay [10], in assay [11], in [3], in [4] and in assay [5] was “inactive” throughout. In addition, the Potency entry in [8], in [6], in [12] and in [13] was “inactive” in each case.
For the molecule `CCCC(C)(COC(N)=O)COC(=O)NC(C)C` (stereo unspecified), the Potency entry in assay [1], in assay [2], in assay [3], in assay [4], in assay [8] and in assay [14] was “inactive” each time. Besides, the Potency result in [9], in [6], in assay [12], in assay [13] and in [7] was “inactive” throughout.
`CCCCCCCCCCCC[N+](C)(C)CCOc1ccccc1`: the Potency in assay [1] was 8.71 µM (active) and 12 µM (active); in assay [2], 61.1 µM (active); in assay [3], 61.1 µM (active) and 26.6 µM (active); in [6] it was 61.1 µM (active) and 29.8 µM (active); in assay [7], 48.6 µM (active) and inactive. The Potency result in assay [4], in [14] and in assay [13] was “inactive” in each case.
For `C=CCOC(=O)C(C)(C)OC(=O)c1cc(-n2c(=O)cc(C(F)(F)F)n(C)c2=O)ccc1Cl`, the Potency result in assay [1], in assay [2], in assay [4], in [5], in [8] and in [14] was “inactive” in each case. Further, the Potency result in assay [6] and in [13] was “inactive” in each case.
On to `C[N+]1(CCC(C(N)=O)(c2ccccc2)c2ccccc2)CCCCC1`, for which the Potency entry in assay [1], in assay [2], in [3], in assay [4], in assay [5] and in assay [8] was “inactive” throughout. Besides, the Potency entry in assay [6] and in assay [7] was “inactive” in each case.
Consider `CC1(C)[C@H](C(=O)O[C@H](C#N)c2cccc(Oc3ccccc3)c2)[C@@H]1C=C(Br)Br`, for which the Potency entry in assay [1], in assay [2], in assay [3], in [4], in [5] and in assay [8] was “inactive” each time. For the same molecule, the Potency result in assay [6], in assay [12] and in [13] was “inactive” throughout.
For `CCCC[N+]1(C)[C@@H]2CC(OC(=O)[C@H](CO)c3ccccc3)C[C@H]1[C@@H]1O[C@@H]12` (stereo partly specified), the Potency entry in assay [1], in [2], in [3], in [4], in assay [5] and in [9] was “inactive” each time. Moreover, the Potency entry in assay [6] and in [7] was “inactive” throughout.
For the molecule `CC(=O)OC(c1ccccc1)C(Cl)(Cl)Cl` (stereo unspecified), the Potency result in assay [1], in [2], in [3], in assay [4], in assay [5] and in [8] was “inactive” in each case. The Potency entry in [6] and in assay [7] was “inactive” each time.
`Nc1cccc2ccccc12`: the Potency result in [1], in assay [2], in assay [3], in assay [4], in assay [5] and in assay [14] was “inactive” each time. Besides, in assay [6], the Potency result was “inactive”. Besides, the Potency in [9] was 30.8 µM (active) and 61.1 µM (active).
On to `NNCCO`, for which the Potency result in assay [1], in assay [10], in assay [11], in assay [3], in assay [4] and in assay [5] was “inactive” throughout. The Potency result in assay [8], in assay [6], in assay [12], in assay [13] and in [7] was “inactive” throughout.
`c1ccc2c(c1)sc1ccccc12`: the Potency result in assay [1], in [10], in assay [11], in assay [3], in [5] and in assay [8] was “inactive” in each case. In addition, the Potency result in assay [14], in assay [6], in assay [12], in assay [13] and in assay [7] was “inactive” each time. Moreover, in assay [4], the Potency was 31.7 µM (active).
`CN1CC[C@]23c4c5ccc(O)c4O[C@H]2[C@@H](O)C=C[C@H]3[C@H]1C5`: the Potency entry in [1], in [2], in assay [3], in assay [4], in assay [5] and in assay [14] was “inactive” each time. The Potency entry in assay [6] and in assay [13] was “inactive” throughout.
On to `CCCCCCCCCCCCN(C)C`, for which the Potency result in [1], in [10], in assay [11], in assay [3], in assay [4] and in assay [5] was “inactive” in each case. The Potency result in assay [8], in assay [14], in assay [9], in assay [6], in [12] and in assay [13] was “inactive” throughout.
For the molecule `CCCN(CCC)c1c([N+](=O)[O-])cc(C(C)C)cc1[N+](=O)[O-]`, the Potency entry in [1], in assay [10], in assay [11], in assay [3], in [4] and in assay [8] was “inactive” each time. In addition, in [6], the Potency entry was “inactive”. For the same molecule, the Potency entry in assay [14] is “inactive and 1 nM (active)”; in assay [9], 33.6 µM (active) and inactive.
For the molecule `CCCCCCCCP(=O)(O)O`, the Potency result in [1], in assay [10], in assay [11], in assay [3], in [4] and in [5] was “inactive” each time. Moreover, the Potency entry in assay [8] and in assay [6] was “inactive” in each case.
